From PubChem BioAssay AID540308 (The Scripps Research Institute Molecular Screening Center, 2011)
The whole screen tested about 360,000 compounds, of which about 3,500 (0.97%) were called active. This is one part of a sample in which actives are shown more often than they occur. Values without a mark were called inactive.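 Rule for the calls: active = activation above a per-plate cutoff, the mean activation of sample wells on that plate plus 3 SD (cut at about 8% in these data); inactive = the rest.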

Molecular target: Melanocortin receptor 4 (Homo sapiens) (UniProt P32245)
Assay: activators of MC4R beta-arrestin recruitment – cell-based, luminescence, agonist arm of biased-ligand search, primary screen (AID 540308)
Conditions: U2OS MC4R beta-arrestin complementation, at 8.9 µM, stronger effect = higher value, percent of melanotan II response, DMSO zero

Chain of Melanocortin receptor 4 (Homo sapiens) (P32245 whole entry, looked up): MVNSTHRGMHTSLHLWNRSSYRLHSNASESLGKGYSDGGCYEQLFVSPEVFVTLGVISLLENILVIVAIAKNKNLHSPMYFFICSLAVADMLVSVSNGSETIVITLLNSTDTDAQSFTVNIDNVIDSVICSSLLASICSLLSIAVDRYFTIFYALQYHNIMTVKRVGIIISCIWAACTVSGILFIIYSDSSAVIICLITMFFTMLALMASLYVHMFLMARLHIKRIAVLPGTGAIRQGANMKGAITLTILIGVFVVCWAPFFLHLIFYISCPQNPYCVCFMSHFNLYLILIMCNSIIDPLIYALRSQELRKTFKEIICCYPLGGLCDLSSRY

Row | SMILES | activation
1 | COc1ccc(NC(=O)C2Cc3c(-c4ccc5c(c4)OCO5)ccnc3O2)cn1 (stereo not drawn) | 2.24%
2 | CC(C)CN1CCC1(C)C(=O)Nc1ccc(OC(F)F)cc1 (stereo not drawn) | 0.55%
3 | Cc1ccc(C(NC(=O)C2CCN(CCOc3ccc(Cl)cc3Cl)CC2)c2ccccn2)cc1 (stereo not drawn) | 4.91%
4 | CC1CCN(C(=S)c2ccc(-c3ccc(Cl)cc3Cl)o2)CC1 | 2.82%
5 | CC(C)Nc1ncnc2c1nnn2Cc1ccccc1 | -0.12%
6 | NC(Cc1ccccc1)c1csc(Nc2cc(Oc3ccccc3)ncn2)n1 (stereo not drawn) | 4.18%
7 | COc1cccc(-n2c(SCC(=O)NC3CCCCC3)nc3n[nH]c(C)c3c2=N)c1 | -1.4%
8 | O=C(CCCCCN1C(=O)c2cccc3cccc(c23)C1=O)NCc1ccco1 | 19.2% (active)
9 | CC(=O)Nc1cc(-c2ccc(N3CCN(C)CC3)cc2)cn2c(-c3cccc(C(=O)N(C)C)c3)cnc12 | 0.62%
10 | CCCOc1ccc(C(=O)C(CCC(CNCC)C(=O)c2ccc(OCCC)cc2)CNCC)cc1 (stereo not drawn) | 24.6% (active)
11 | COc1cccc(/C=C2\SC(=S)N(CCCC(=O)N3CCOCC3)C2=O)c1 | -0.8%
12 | COc1ccccc1CC1(C)C(=O)Nc2ccc(OC(F)(F)F)cc21 (stereo not drawn) | 4.13%
13 | O=c1[nH]cnc2c1c(-c1ccccc1)cn2-c1ccc(F)cc1 | 8.69% (active)
14 | Cc1nn(-c2ccccc2)c(Cl)c1/C=N/NC(=O)c1nn(C)cc1[N+](=O)[O-] | -2.85%
15 | CCc1nc2ccc(C(=O)NCc3ccc(OC)cc3)cn2c1N(CC)Cc1cccc(Br)c1 | -1.05%
16 | Cc1cc(C)cc(C(=O)OCC(=O)NCCNC(=O)COC(=O)c2cc(C)cc(C)c2)c1 | 12% (active)
17 | CCc1nc2ccc(C(=O)NCCNC(C)=O)cn2c1N(CC)Cc1cccc(Br)c1 | -0.75%
18 | CCc1nc2ccc(C(=O)N3CCN(S(=O)(=O)CC)CC3)cn2c1N(C=O)CCC(C)C | -1.41%
19 | CC1(C(=O)NS(=O)(=O)c2ccccc2)CCN1C(=O)Cc1ccc(-c2ccccc2)cc1 (stereo not drawn) | -1.08%
20 | O=C(CCN1CCCCC1)N=Nc1c(O)[nH]c2ccccc12 | -1.11%
21 | Cc1cc2nc(SCCN3CCOCC3)[nH]c2cc1C | 3.6%
22 | Cc1ccc(-c2cnc(C(O)c3cc(Cl)cc(Cl)c3)[nH]2)cc1 (stereo not drawn) | 9.5% (active)

Row | SMILES | activation
23 | Cc1cc(NC(=O)CSCC(=O)NC(C)c2ccccc2)no1 (stereo not drawn) | 3.59%
24 | CCCOc1ccc(F)cc1-c1cc(C(=O)Nc2ccc(F)cc2)[nH]n1 | 0.53%
25 | Cc1ccnc(N2C(=O)c3ccc([N+](=O)[O-])cc3C2=O)c1 | -1.22%
26 | CC1(C(=O)Nc2cccnc2)Cc2c(-c3ccccc3)ccnc2O1 (stereo not drawn) | -1.27%
27 | N#Cc1ccccc1CN1C(=O)S/C(=C/c2cccn2-c2cccc(C(=O)O)c2)C1=O | 1.23%
28 | O=C(NC(c1ccc(Cl)cc1)c1cnccn1)C1CCN(Cc2ccc(Cl)cc2)CC1 (stereo not drawn) | -0.34%
29 | O=C(Cn1cnc2c(nnn2-c2ccccc2)c1=O)N1CCC(Cc2ccccc2)CC1 | 11.7% (active)
30 | C=CCC(NC(=O)Cc1ccccc1)C(=O)NCCC (stereo not drawn) | -0.94%
31 | CSc1ccc(CN2CCC2(C)C(=O)NCc2ccccc2Br)cc1 (stereo not drawn) | 0.53%
32 | CCc1nc2c(OCc3cccc(OC)c3)cccn2c1N(C)C(=O)C(C)C | 1.4%
33 | CN1C[C@@H](CO)O[C@@H](n2cnc3c(N4CCN(CCO)CC4)ncnc32)C1 | -0.08%
34 | COC(=O)C(C)Oc1ccc2c(c1)O/C(=C\c1cccc(Br)c1)C2=O (stereo not drawn) | 0.36%
35 | CC(=O)c1cccc(-c2cnc3c(NC=O)cc(-c4ccc(N5CCN(C)CC5)cc4)cn23)c1 | -0.45%
36 | CN1CCC(CN)(N2CCN(c3ccccc3)CC2)CC1 | 0.54%
37 | NC(Cc1ccc(F)cc1)c1csc(Nc2nncc3ccccc23)n1 (stereo not drawn) | 6.94%
38 | O=C(O)c1ccc(/C=N/NC(=S)NCc2ccccc2)cc1 | 0.6%
39 | O=C(COc1ccc2c(c1)CCC2)N1CCN(c2ccc(F)cc2)CC1 | 0.92%
40 | CN(C)C(=O)c1cccc(-c2cnc3c(NC=O)cc(-c4ccc(F)cc4)cn23)c1 | 11.3% (active)
41 | O=C(CSc1nc2cccc(F)c2c(=O)n1-c1ccccc1)Nc1ccc2c(c1)CCC2 | 1.04%
42 | COc1ccc(-n2nnnc2-c2nc3ccccc3s2)cc1 | 9.47% (active)
43 | CC(OC(=O)c1ccc([N+](=O)[O-])cc1)C(=O)NCC1CCCCC1 (stereo not drawn) | -1.32%
44 | CC(=O)NN=C(C)c1ccc(NC(=O)C2CC2)cc1 | -0.71%

Row | SMILES | activation
45 | CC(=O)OC[C@@H]1CN(Cc2ccccc2)C[C@H](n2cnc3c(NCc4ccco4)ncnc32)O1 | -2.47%
46 | Cc1c(C#N)c(NC(=O)c2ccccc2)n(Cc2ccccc2)c1C | 1.54%
47 | O=C(NCc1ccc(F)cc1)c1cc(C2CCCCN2C(=O)c2cccs2)on1 (stereo not drawn) | -0.1%
48 | O=C(CCCn1c(SCC(=O)c2ccc(F)cc2)nc2ccccc2c1=O)NCc1ccco1 | 29.6% (active)
49 | CCOC(=O)C1(C)CCCN(C(=O)c2ccc(F)c(Cl)c2)C1 (stereo not drawn) | -0.39%
50 | COc1ccccc1Nc1ncnc2c1oc1ccccc12 | 0.07%
51 | CCS(=O)(=O)Nc1cccc(-c2cc(-c3ccccc3)c3cc(C)ccc3n2)c1 | 8.87% (active)
52 | COc1cccc(CNC(=O)c2nnn(CC(=O)Nc3cc(Cl)ccc3C)c2N)c1 | 11.7% (active)
53 | CCc1ccc(OC2(C)CCN(CCOc3ccc(C)cc3)C2)cc1 (stereo not drawn) | 3.54%
54 | CCc1nc2c(OCCOc3ccc(F)cc3)cccn2c1N(C)C(=O)c1ccccc1F | 0.11%
55 | N#CCC(=O)N/N=C/c1cn(Cc2ccc3ccccc3c2)c2ccccc12 | 11.1% (active)
56 | CCCCN1CC(C)(C)[C@H](CC(=O)Nc2ccc(Br)cc2)C1=O | 14.2% (active)
57 | CC1(C(=O)NCc2ccc3c(c2)OCO3)CCN1CCc1ccccc1 (stereo not drawn) | 1.41%
58 | Cc1ccccc1Cn1c(C)c(C(=O)NCc2cccc(C(F)(F)F)c2)sc1=O | 2.6%
59 | Cc1ccc2[nH]cc(CCNC(=O)c3ccc([N+](=O)[O-])cc3)c2c1 | -2.01%
60 | CN(C(=O)CN1CCN(c2cc(-c3ccc(OCc4ccccc4)cc3)ncn2)CC1)c1ccccc1 | -0.62%
61 | CCNC(=O)C1(C)CCN(Cc2ccc(C(=O)OCC)o2)C1 (stereo not drawn) | -1.16%
62 | Cc1cc(O)ccc1-c1cc(C(=O)NCc2cc(C(F)(F)F)cc(C(F)(F)F)c2)[nH]n1 | 2.75%
63 | O=C(Nc1ncc2c(n1)CC(c1ccco1)CC2=O)c1ccc(Cl)cc1 (stereo not drawn) | -1.23%
64 | COc1ccc(S(=O)(=O)NC(=O)C2(C)CCN2C(=O)c2ccccc2CCc2ccccc2)cc1 (stereo not drawn) | -2.22%
65 | COc1ccc(C(N)c2csc(NC(=O)Nc3cccc(C(F)(F)F)c3)n2)cc1 (stereo not drawn) | 9.99% (active)
66 | CN(C)CCCN(C(=O)c1ccc(S(=O)(=O)N2CCCCCC2)cc1)c1nc2ccc(Br)cc2s1 | 9.74% (active)

Row | SMILES | activation
67 | Cc1ccc(/C=C(\C#N)C(=O)Nc2cccc3ncccc23)o1 | 0.31%
68 | O=C(Nc1sc2c(c1-c1nc3ccccc3[nH]1)CCCC2)C1CC1 | 14.1% (active)
69 | COc1ccccc1N1CCN(c2ncnc3sc(C)c(-c4ccccc4)c23)CC1 | 2.5%
70 | C[C@H]([C@@H](O)[C@@H](O)[C@@H](C)C(C)(C)C)[C@H]1CC[C@H]2C3CC[C@H]4C[C@H](OS(=O)(=O)O)[C@@H](OS(=O)(=O)O)C[C@]4(C)[C@H]3CC[C@]12C (stereo partly drawn) | 0.15%
71 | CC(C)C(=O)Nc1c(C(=O)c2ccc(F)cc2)oc2ccccc12 | 1.16%
72 | CCCC(=O)N1CCC1(C)C(=O)NS(=O)(=O)c1ccc(Cl)cc1 (stereo not drawn) | -0.17%
73 | CCCNC(=O)C1(C)CCCN(C(=O)c2oc3ccccc3c2C)C1 (stereo not drawn) | -0.51%
74 | CC(C)Nc1ncnc2c1ncn2[C@H]1CN(Cc2ccncc2)C[C@@H](CO)O1 | 2.39%
75 | O=C(NCCCNC(=O)c1ccccc1Cl)c1cnccn1 | 0.85%
76 | CC(=O)c1cccc(-c2cnc3c(NC=O)cc(-c4ccccc4Oc4ccccc4)cn23)c1 | 3.06%
77 | CC(c1ccco1)N(C(=O)Nc1ccccc1)C1CCCCC1 (stereo not drawn) | -3.36%
78 | CCCC/C=C/c1cccc2nncn12 | 0.76%
79 | CCc1ccc(CNC(=O)C2CC(=O)N(CCc3ccc(C)cc3)C2)cc1 (stereo not drawn) | -0.56%
80 | COc1cc(SC)ccc1C(=O)Nc1nc(C)cs1 | -0.94%
81 | CC1CCCC(NC(=O)c2cc(-c3ccncc3)nc3ccccc23)C1C (stereo not drawn) | 8.93% (active)
82 | COc1cccc(NC(=O)C2(C)CCN2Cc2ccccc2Cl)c1 (stereo not drawn) | 2.88%
83 | COc1ccc(/C=C/C(=O)c2c(O)cc(OC)cc2OC)cc1 | -0.69%
84 | Cc1ccc(-n2cc3ccc([N+](=O)[O-])cc3n2)cc1 | 16.1% (active)
85 | Cc1ccc(S(=O)(=O)N2CCC(C(=O)OCC(=O)N(C)c3ccccc3)CC2)cc1C | -3.84%
86 | CC(C)CNC(=O)C1(C)CCCN1C(=O)CSc1ccccc1 (stereo not drawn) | -1.48%
87 | Cc1ccccc1S(=O)(=O)NC(=O)C1(C)CCN1C(=O)C1(c2ccc(Cl)cc2)CC1 (stereo not drawn) | 0.06%
88 | Cc1ccc([C@H]2C[C@H](O)[C@@H](n3cc(COC(=O)c4ccccc4)nn3)CN2CC2CCCCC2)cc1 | 1.06%
